91 molecules from PubChem BioAssay AID588492 (Sanford-Burnham Center for Chemical Genomics, 2011) can be followed below.

Where “and” joins values, the source holds several entries; their conditions need not be identical. Equal entries are not always repeated. In all, about 360,000 compounds went through this assay and about 2,300 (0.64%) were called active. Shown is part of a subset that was picked to be rich in actives. Values without a mark were called inactive.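 Rule for the calls: active = compounds giving at least 50% protection of heart cells from peroxide-induced death in the single-dose screen, raw or plate-pattern-corrected value; inactive = the rest.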

The nature of this assay: cardioprotection against H2O2-induced cell death, primary screen, uHTS, H9c2 cells, ATPLite luminescence (AID 588492).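 Note: 0% = DMSO wells with peroxide and 100% = DMSO wells without peroxide.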 To be noted: H9c2 cardiomyocytes, H2O2 injury protection, 2 h, at 20 µM, stronger effect = higher value. For orientation: Cellular ATP, detected with luciferase, serves as a proxy for viable cell number.
In the case of `COc1ccc(N2C(=O)CNC2=S)cc1`, the protection from H2O2 cell death is 5.9%.

Consider `Cc1nc2c(-c3ccc(F)cc3)c(C)nn2c(C)c1CCC(=O)NCc1ccco1`, for which the protection from H2O2 cell death was 2.6%.

For `Cc1ccc(C)c(NC(=O)COC(=O)c2nn(C)c(=O)c3ccccc23)c1`, the protection from H2O2 cell death is 7%.

For `NC(=O)c1ccccc1N=Cc1ccc2ccccc2c1`, the protection from H2O2 cell death is 0.6%.

For `CCC(C)(C)NC(=O)C(c1ccccn1)N(C(=O)c1csnn1)c1ccccc1` (stereo unspecified), the protection from H2O2 cell death is 1.1%.

With `CCC(C)(C)NC(=O)C(c1cccc(OC)c1OC)N(CC(C)C)C(=O)CCC(=O)Nc1cc(C)on1` (stereo unspecified), the protection from H2O2 cell death was 1.2%.

`CCc1ccc(-c2nc(SCC(=O)NC3CCCC3)n[nH]2)cc1`: the protection from H2O2 cell death is -11.6%.

Take `Cc1nn(Cc2ccccc2Cl)c(C)c1NC(=O)Cn1nc([N+](=O)[O-])c(Cl)c1C`: the protection from H2O2 cell death was 15.4%.

In the case of `COC(=O)C1=C(C)NC(=O)/C1=C/c1ccc(CNS(=O)(=O)c2ccc(C)cc2)o1`, the protection from H2O2 cell death is 2.9%.

As to `COc1ccc(-c2cc(C(=O)N(C)Cc3ccc(OC)c(OC)c3OC)c3ccccc3n2)cc1OC`, the protection from H2O2 cell death was 67.1% (active).

Take `CC1(C)OC(=O)C2=C(CC(c3ccccc3)OC2CCc2ccccc2)O1` (stereo unspecified): the protection from H2O2 cell death was -19.2%.

On to `COc1ccc(Cl)cc1S(=O)(=O)N1CCN(CC(=O)C(C)(C)C)CC1`, for which the protection from H2O2 cell death was -8.8%.

On to `O=c1[nH]cnc2c1c(-c1ccccc1)cn2-c1ccc(F)cc1`, for which the protection from H2O2 cell death is -5.8%.

`Oc1c(Cl)cc(Cl)cc1/C=N/c1ncn[nH]1`: the protection from H2O2 cell death is 26.3%.

For the molecule `CCOC(=O)Cc1csc(SCC(=O)Nc2ccc(C)cc2F)n1`, the protection from H2O2 cell death was -15.1%.

Regarding `COc1ccccc1Nc1ncnc2c1oc1ccccc12`, the protection from H2O2 cell death is 7.1%.

With `CCc1nc(Nc2ccc3nccnc3c2)c2oc3ccccc3c2n1`, the protection from H2O2 cell death is 53.3% (active).

With `CCc1nc2ccc(C(=O)NCCNC(C)=O)cn2c1N(CC)Cc1cccc(Br)c1`, the protection from H2O2 cell death is 4.8%.

`CCOn1c(=O)c(=O)n(O)c2ccccc21`: the protection from H2O2 cell death was 3.3%.

As to `Cc1cc(NC(=O)C(C)N2C(=O)c3ccccc3S2(=O)=O)no1` (stereo unspecified), the protection from H2O2 cell death was 6.5%.

Take `CC1(C(=O)NCC2CCOCC2)Cc2c(-c3cccc(C(N)=O)c3)ccnc2O1` (stereo unspecified): the protection from H2O2 cell death is 9.5%.

On to `C[C@H](O)[C@@H]1C(=O)N2CCc3c([nH]c4ccccc34)[C@@H]2C[C@@H]1N(C)C(=O)Nc1ccc(F)cc1`, for which the protection from H2O2 cell death is -2.1%.

Turning to `CC(C)(C)OC(=O)C[C@@H]1C/C=C\C[C@@H](CC(=O)N[C@H](CO)Cc2ccccc2)C(=O)NC[C@@H](c2ccccc2)OC1=O`, the protection from H2O2 cell death was 51.6% (active).

As for `CCN(CC)CCCNC(=O)c1c(O)c2cc(F)cc3c2n(c1=O)C(C)CC3` (stereo unspecified), the protection from H2O2 cell death is 22.2%.

In the case of `CC1(C(=O)NS(=O)(=O)Cc2cccc(Cl)c2)CCN1C(=O)Cc1ccccc1` (stereo unspecified), the protection from H2O2 cell death was -2.8%.

In the case of `Cc1cc(C)n(C(=O)c2ccc(C)c(S(=O)(=O)N3CCOCC3)c2)n1`, the protection from H2O2 cell death is 15.2%.

In the case of `CC(=O)Nc1ccc(-c2csc(NC(=O)Nc3ccccc3)n2)cc1`, the protection from H2O2 cell death is 50.5% (active).

Turning to `COc1ccc(/C=C2/S/C(=N/N=C3\CC4CCC3(C)C4(C)C)NC2=O)cc1` (stereo unspecified), the protection from H2O2 cell death is -7.9%.

In the case of `COc1ccc(CC(=O)NCC(=O)N/N=C/c2cc(Br)ccc2OC)cc1`, the protection from H2O2 cell death is 52.8% (active).

Take `O=C(Cn1cnc2ccccc21)Nc1ccccc1-c1ccccc1`: the protection from H2O2 cell death was -5.3%.

On to `Cc1ccc(S(=O)(=O)NCCC(=O)NNC(=O)C2COc3ccccc3O2)cc1` (stereo unspecified), for which the protection from H2O2 cell death was -3.1%.

For `COc1cc(N=Cc2c(O)[nH]c3ccccc23)cc(OC)c1OC`, the protection from H2O2 cell death is 69.8% (active).

Turning to `COC(=O)[C@H]1[C@H]2C[C@H]3c4[nH]c5ccccc5c4CCN3C[C@@H]2CC[C@@H]1O`, the protection from H2O2 cell death is -2.1% and 1%.

In the case of `COc1ccc(OC)c(C(O)c2ncc(-c3cccc(C(F)(F)F)c3)[nH]2)c1` (stereo unspecified), the protection from H2O2 cell death was -12.4%.

Turning to `COc1ccc(CN2CCC(c3nc4ccc(Cl)cc4[nH]3)CC2)cc1`, the protection from H2O2 cell death is -3.8%.

For the molecule `COc1cc(Br)cc(/C=N/c2ncn[nH]2)c1O`, the protection from H2O2 cell death was 88.7% (active).

Regarding `Cc1ccc(NC(=O)C(C)OC(=O)Cc2c[nH]c3ccccc23)cc1S(=O)(=O)N1CCOCC1` (stereo unspecified), the protection from H2O2 cell death was -2.5%.

As for `COc1ccc(C(C)(O)c2nc(-c3ccc(C)c(C)c3)cs2)cc1` (stereo unspecified), the protection from H2O2 cell death was -13.4%.

For `O=C(CSCc1c(Cl)cccc1Cl)NN1C(=O)c2ccccc2C1=O`, the protection from H2O2 cell death was 5.5%.

As to `O=C(NCC(O)c1nc2ccccc2[nH]1)c1ccc(Br)cc1` (stereo unspecified), the protection from H2O2 cell death was -3.3%.

`Cn1nc([N+](=O)[O-])nc1Sc1ccc(C(C)(C)C)cc1`: the protection from H2O2 cell death was -11.1%.

On to `Cc1cc(C)c(-c2csc(NC(=O)CCCc3nc4ccccc4c(=O)[nH]3)n2)c(C)c1`, for which the protection from H2O2 cell death was -4.2%.

`O=C(COc1nsnc1N1CCOCC1)Nc1ccccc1Cl`: the protection from H2O2 cell death is 1.1%.

With `O=C(N/N=C/c1cc([N+](=O)[O-])ccc1O)/C(=C\c1cccs1)NC(=O)c1ccccc1`, the protection from H2O2 cell death was 54.9% (active).

Turning to `O=c1c2ccccc2ncn1/N=C/c1ccccc1`, the protection from H2O2 cell death is -10.6%.

For `O=C(N/N=C/c1cc(Cl)cc([N+](=O)[O-])c1O)C(O)(c1ccccc1)c1ccccc1`, the protection from H2O2 cell death is 56.6% (active).

As for `O=C(COC(=O)c1cccc(Br)c1)Nc1cccc2c1C(=O)c1ccccc1C2=O`, the protection from H2O2 cell death was -6.9%.

On to `O=C(NN=Cc1ccc2c(c1)CCC2)c1ccccc1O`, for which the protection from H2O2 cell death is -17.8%.

On to `CC(C)(C)OC(=O)N1CCN(C(=O)c2[nH]c(C(F)(F)F)nc2-c2ccccc2)CC1`, for which the protection from H2O2 cell death is -1.1%.

As for `Cc1nccn1-c1ccc(NC(=O)[C@H]2O[C@@H](n3cnc4c(N)ncnc43)[C@H](O)[C@@H]2O)cc1`, the protection from H2O2 cell death was 4.5%.

Regarding `Cc1ccc(C(=O)C(C)OC(=O)Cc2n[nH]c(=O)c3ccccc23)cc1C` (stereo unspecified), the protection from H2O2 cell death was 12.9%.

Take `Cc1ccc(NS(=O)(=O)c2ccc3c(c2)NC(=O)CO3)cc1`: the protection from H2O2 cell death was -11.5%.

As to `Cc1cccc(C)c1NC(=O)CNC(=O)c1ccc2c(c1)OCCO2`, the protection from H2O2 cell death was 0.8%.

For `CCCC(=O)Nc1ccc2c(c1)nc1n2CCSC1`, the protection from H2O2 cell death is -7.4%.

With `COc1ccc(CC(N)c2csc(NC(=O)Cc3ccccc3)n2)cc1` (stereo unspecified), the protection from H2O2 cell death is 10.4%.

As to `CC(=O)Nc1cccc(-c2cc(NC=O)c3ncc(-c4ccc(F)c(Cl)c4)n3c2)c1`, the protection from H2O2 cell death is 47.5%.

For `O=C(CSCc1ccccc1Cl)NNC(=O)c1ccccc1`, the protection from H2O2 cell death was 1.3%.

Turning to `COc1cccc2sc(NNC(=O)c3nc4ccccc4s3)nc12`, the protection from H2O2 cell death was 53.7% (active).

Take `Cc1cc(C)c2c(n1)sc1c(=O)n(-c3ccccc3)c(=O)[nH]c12`: the protection from H2O2 cell death was 4.5%.

Consider `Cc1nc(C)c(-c2nnc(-c3cccc(S(=O)(=O)N(C)C)c3)o2)cc1C(=O)NN`, for which the protection from H2O2 cell death is -1.4%.

With `Cc1oc(C(N)=O)cc1COc1ccc(C(N)=O)cc1`, the protection from H2O2 cell death was -0.9%.

In the case of `Cc1nc(N2CCN(c3ccccn3)CC2)c2c(C)c(C(=O)Nc3ccc(F)cc3)sc2n1`, the protection from H2O2 cell death was 71.4% (active).

Consider `COc1cccc(Cn2cnc3c([N+](=O)[O-])c(C)c(C)cc32)c1`, for which the protection from H2O2 cell death was 1.8%.

For `CCCCn1nc(C(=O)OCC(=O)Nc2sccc2C(N)=O)c2ccccc2c1=O`, the protection from H2O2 cell death is 29.8%.

Consider `O=C(CCc1ccc(O)cc1)NN=Cc1cc(Br)ccc1O`, for which the protection from H2O2 cell death is 41.5%.

In the case of `CCOC(=O)N1CCN(C(=O)CN(C2CCCCC2)S(C)(=O)=O)CC1`, the protection from H2O2 cell death was -2.2%.

For the molecule `Cc1cc(C)c(CN2CCN(C(=O)Cn3ccc(NC(=O)OCc4ccccc4)nc3=O)CC2)c(C)c1`, the protection from H2O2 cell death is -25%.

As for `N=c1ccn(CC(=O)NC(N)=O)c2ccccc12`, the protection from H2O2 cell death is 4.5%.

With `CCC(CC)C(=O)Nc1c2c(nn1-c1ccc(C)cc1)CS(=O)(=O)C2`, the protection from H2O2 cell death was -4.5%.

Consider `CC(=O)c1cccc(-c2cnc3c(NC=O)cc(-c4ccccc4Oc4ccccc4)cn23)c1`, for which the protection from H2O2 cell death is -13.2%.

For `COc1ccc2c(c1)c(=Cc1ccc(N(C)C)cc1)c1cc(-c3ccccc3)[n+](C)n12`, the protection from H2O2 cell death was -20%.

Regarding `Cc1cccc(NC(=O)N2CCCCCC2)c1C`, the protection from H2O2 cell death was -0.5%.

For `CC(C)(C)c1ccc(NC(=O)COC(=O)CCc2nc3ccccc3c(=O)[nH]2)cc1`, the protection from H2O2 cell death is 36.5%.

For the molecule `CCOc1cc2c(Cl)ncnc2c(OCC)c1OCC`, the protection from H2O2 cell death is 0.8%.

For `Clc1ccc(C2=CSC3=Nc4cccc5cccc(c45)N23)cc1`, the protection from H2O2 cell death was -4.9%.

Turning to `Cc1ccc(/C=N/NC(=O)CSc2nc3ccccc3o2)cc1`, the protection from H2O2 cell death is -4.4%.

In the case of `CC(C)=CCc1ccc(O)c(=O)cc1C(C)C`, the protection from H2O2 cell death was 54.2% (active).

On to `[O-][n+]1ccc(OCc2ccccc2)cc1`, for which the protection from H2O2 cell death was -5.2%.

As to `CCn1c2ccc(F)cc2c2nnc(SCCN3CCOCC3)nc21`, the protection from H2O2 cell death was 3.7%.

In the case of `c1ccc(C(=NNc2nc3ccccc3s2)c2ccccn2)cc1`, the protection from H2O2 cell death is 51.5% (active).

As to `COC(=O)C1=C(C)NC2=C(C(=O)c3ccccc32)C1c1ccc(-c2ccc(C(=O)O)cc2)o1` (stereo unspecified), the protection from H2O2 cell death was 60.9% (active).

Regarding `Cc1ccc(C)c(C(=O)COC(=O)Cn2[nH]c(=O)c3ccccc3c2=O)c1`, the protection from H2O2 cell death was 82% (active).

Turning to `COCCNc1ccc(-c2n[nH]c(=O)c3ccccc23)cc1[N+](=O)[O-]`, the protection from H2O2 cell death is 40.1%.

For the molecule `O=C(Cc1ccccc1)N/N=C/c1ccc(Cl)cc1Cl`, the protection from H2O2 cell death is -15.4%.

For `N#CC1(NC(=O)COC(=O)Cc2n[nH]c(=O)c3ccccc23)CCCCC1`, the protection from H2O2 cell death is 30.9%.

For the molecule `Cc1cc(C)c(C(N)=O)c(Cl)n1`, the protection from H2O2 cell death is 0.4%.

`CCc1cc(=O)oc2cc(OCC(=O)N3CCCc4ccccc43)ccc12`: the protection from H2O2 cell death was 22.6%.

For `Cc1cc(O)ccc1NC1=CC(=O)CC(C)(C)C1`, the protection from H2O2 cell death was -13.4%.

For `CCC(=O)Nc1ccccc1C(=O)N1CCN(Cc2ccccc2)CC1`, the protection from H2O2 cell death was 5.1%.

Consider `O=C(NCC(=O)N(Cc1cccs1)C(C(=O)NC1CCCCC1)c1ccco1)c1cccs1` (stereo unspecified), for which the protection from H2O2 cell death is 68.2% (active).

As to `O=C(c1cccnc1)N1CCN(S(=O)(=O)c2cccs2)CC1`, the protection from H2O2 cell death is 10.1%.
